# Records with an inconclusive call do not appear. A call without a number means that no potency is given here. Activity calls are given as the source filed them. Calls follow the shape of the dose curve; as a rule, active = well fitted inhibition curve with a large enough effect; inconclusive = small, poorly fitted or top-dose-only effect; inactive = no such curve, though single readings can be large or run the other way.
# Biological target: N-terminal Xaa-Pro-Lys N-methyltransferase 1 (Homo sapiens) (UniProt Q9BV86)
# Sequence (Q9BV86 whole entry, looked up): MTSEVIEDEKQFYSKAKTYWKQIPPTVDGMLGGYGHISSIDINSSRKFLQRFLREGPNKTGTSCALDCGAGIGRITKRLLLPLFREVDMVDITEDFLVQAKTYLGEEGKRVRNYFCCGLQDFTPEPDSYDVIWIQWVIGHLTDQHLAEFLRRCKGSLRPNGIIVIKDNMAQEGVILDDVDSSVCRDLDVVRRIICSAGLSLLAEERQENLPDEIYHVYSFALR
# Assay: qHTS Assay for Inhibitors of N-terminal methyltransferase 1 (NTMT1): LOPAC validation of the NTMT1 SAHH-coupled ThioGlo3 Assay (AID 1347143);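 also: SAH from peptide methylation measured as thiol fluorescence via SAHH coupling and ThioGlo3; nearly all actives have a fitted effect of over 70% in size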
# Conditions: recombinant NTMT1, SAHH-coupled ThioGlo3 fluorescence; series mostly up to 114 µM
# How it was run: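 NTMT1 125nM + cpds (various conc.), 1 min RT; add SAM 100uM/SAHH 10uM/ThioGlo3 15uM (addition mix). SAHH-coupled thiol detection, Ex340/Em450, t0 and 30 min RT; signal normalized to background. LOPAC 1280-cpd pilot.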
# Potency is read from the fitted curve at half-maximal effect.
row,Structure (SMILES),Potency
1,NC(N)=N/N=C/c1c(Cl)cccc1Cl,inactive
2,C[C@]12CCC(=O)C=C1CC[C@@H]1[C@@H]2CC[C@@]2(C)[C@H]1CC[C@]2(O)C(=O)CO,inactive
3,CC1=NS(=O)(=O)c2cc(Cl)ccc2N1,inactive
4,CN(C)CC/C=C1\c2ccccc2COc2ccccc21,inactive
5,CCCCNC(=O)NS(=O)(=O)c1ccc(C)cc1,inactive
6,O=C(O)CCCCCCCC(=O)O,inactive
7,CC(=O)OC(C)C[N+](C)(C)C (stereo not given),inactive
8,CC(=O)Nc1nnc(S(N)(=O)=O)s1,inactive
9,Cc1ccc(/C(=C\CN2CCCC2)c2ccccn2)cc1,inactive
10,CC(C)(Oc1ccc(CCNC(=O)c2ccc(Cl)cc2)cc1)C(=O)O,inactive
11,COc1cc(C(=O)OCCCN2CCCN(CCCOC(=O)c3cc(OC)c(OC)c(OC)c3)CC2)cc(OC)c1OC,inactive
12,CNC1(C)C2CCC(C2)C1(C)C (stereo not given),inactive
13,CN(C)C(=O)Oc1cccc([N+](C)(C)C)c1,inactive
14,C[C@H](CS)C(=O)N1CCC[C@H]1C(=O)O,inactive
15,CCN1CCC[C@H]1CNC(=O)c1c(O)c(Cl)cc(Cl)c1OC,50.1 µM (active)
16,CCC(=O)c1ccc2c(c1)N(CCCN(C)C)c1ccccc1S2,39.8 µM (active)
17,CO[C@@]1(NC(=O)CSCC#N)C(=O)N2C(C(=O)O)=C(CSc3nnnn3C)CS[C@@H]21,inactive
18,O=C(CCNNC(=O)c1ccncc1)NCc1ccccc1,inactive

row,Structure (SMILES),Potency
1,CC(N=C(NC#N)Nc1ccncc1)C(C)(C)C (stereo not given),inactive
2,COCCCC/C(=N\OCCN)c1ccc(C(F)(F)F)cc1,inactive
3,CCN1CCc2nc(N)oc2CC1,56.2 µM (active)
4,Nc1ncn([C@@H]2O[C@H](CO)[C@@H](O)[C@H]2O)c(=O)n1,inactive
5,Cc1nc2c([nH]1)c(=O)n(C)c(=O)n2Cc1ccco1,inactive
6,c1ccc2c(c1)CCCC2C1=NCCN1 (stereo not given),inactive
7,CN(C)CCN(Cc1cccs1)c1ccccn1,inactive
8,NC1=NCC2c3ccccc3Cc3ccccc3N12 (stereo not given),inactive
9,O=C(O)CP(=O)(O)O,inactive
10,COC(=O)C1=C(C)NC(C)=C(C(=O)OC(C)(C)CN(C)CCC(c2ccccc2)c2ccccc2)C1c1cccc([N+](=O)[O-])c1 (stereo not given),inactive
11,NC(=O)c1cn(Cc2c(F)cccc2F)nn1,inactive
12,CCCN(CCC)C(=O)C(CCC(=O)O)NC(=O)c1ccccc1 (stereo not given),inactive
13,CN(C)CCCN1c2ccccc2Sc2ccccc21,44.7 µM (active)
14,CC(C)(C)NCC(O)c1cc(O)cc(O)c1 (stereo not given),inactive
15,CN=C(NC#N)NCCSCc1nc[nH]c1C,inactive
16,NC(N)=NC(=O)Cc1c(Cl)cccc1Cl,inactive
17,CCN(Cc1ccncc1)C(=O)C(CO)c1ccccc1 (stereo not given),inactive
